We go through 8 compounds from PubChem BioAssay (NCI).

Compounds without any hit were thinned out: in the full panel of roughly 83,000, 20% have a hit.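 Negative percent growth values reflect cell death: -40 means 40% of the cells present at the start died, and -100 means all died.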 Values without a mark were called inactive. Calls of active or inactive are those of the source. The calls were made as follows: active = growth percent below 10; inactive = the rest.

Holding throughout (assay): NCI-60 one-dose screen, 48 h (100 = growth as untreated, 0 = no growth, -100 = all killed)
Conditions in all cases: 10 µM unless noted

Assay [1] deals with SR leukemia.
Assay [2] deals with RPMI-8226 leukemia.
The subject of assay [3] is OVCAR-8 ovarian.
The subject of assay [4] is OVCAR-5 ovarian.
The test system of assay [5] is OVCAR-4 ovarian.
The test system of assay [6] is SK-OV-3 ovarian.
Assay [7] deals with IGROV1 ovarian.
For assay [8], the system named is OVCAR-3 ovarian.
Assay [9] deals with HS 578T breast.
Assay [10] relates to NCI/ADR-RES ovarian.
For assay [11], the system named is T-47D breast.
Assay [12] relates to BT-549 breast.
Assay [13] deals with MDA-MB-435 melanoma.
The subject of assay [14] is SW-620 colon.
The test system of assay [15] is MCF7 breast.
Assay [16] deals with HCT-116 colon.
Assay [17] deals with HCC-2998 colon.
The subject of assay [18] is KM12 colon.

Take `O=C1C2CC=CCC2C(=O)N1CNc1ccc(Cl)cc1` (centres undefined): the growth was 126% in assay [1]; 116% in assay [2]; 110% in [3]; 87.6% in assay [4]; 112% in [5]; 101% in assay [6]. In addition, the growth in assay [7] is 74.6%; in assay [8], 107%; in [9] it was 79.3%; in assay [10] it was 95.2%; in assay [11] it was 86.2%; in assay [12] it was 84.1%. Also, the growth in [13] is 108%; in [14], 94%; in [15] it was 102%; in assay [16] it was 90.1%; in [17] it was 98.8%; in [18] it was 104%.
`Nc1c(C(=O)Nc2cccc3c2OCCO3)sc2nc3c(cc12)CN(Cc1ccccc1)CC3`: the growth in assay [1] is 35.5%; in [2], 77.5%; in assay [3] it was 87.7%; in [4], 95.3%; in assay [5], 74.5%; in assay [6] it was 89.2%. In addition, the growth is 60.7% in assay [7]; 26.7% in assay [8]; 66% in assay [9]; 53% in assay [10]; 68.2% in [11]; 69.7% in assay [12]. Further, the growth in [13] was 6.47% (active); in assay [14] it was 47.6%; in [15], 28.3%; in assay [16], 45.4%; in [17], 101%; in assay [18], 59.4%.
In the case of `COc1cc(OC)c(/C=C/c2cc[n+](C)c3ccccc23)c(OC)c1`, the growth in assay [1] was -16.8% (active); in assay [2] it was -2.59% (active); in [3], -8.8% (active); in [4], 49.4%; in assay [5], 13.6%; in assay [6], -10.8% (active). For the same compound, the growth in [7] was 6.79% (active); in assay [8], -26.6% (active); in [9] it was 18.8%; in assay [10], 91.3%; in assay [11] it was 9.89% (active); in assay [12], 24%. Further, the growth was 4.33% (active) in [13]; 19.8% in assay [14]; 5.4% (active) in assay [15]; 11.4% in assay [16]; 10% in assay [17]; -19.9% (active) in assay [18].
`O=C1c2cccnc2C(=O)c2c1c(C(=O)OCCN1CCCCC1)c1ccccn21`: the growth in assay [1] is -23.9% (active); in assay [2], -29.9% (active); in assay [3], -58.2% (active); in assay [4], -27.8% (active); in assay [5], 0.138% (active); in assay [6], -36.8% (active). Moreover, the growth in assay [7] is -16.7% (active); in assay [8], -2.68% (active); in assay [9], -0.578% (active); in assay [10], -25.5% (active); in [11] it was 4.01% (active); in assay [12] it was 20.1%. For the same compound, the growth in assay [13] was -5.97% (active); in assay [14] it was -13.6% (active); in [15] it was -43.3% (active); in [16], -8.36% (active); in [17], -46.6% (active); in [18], 8.77% (active).
For the compound `COc1ccc(CN(c2ccc(C)cc2)C2OC(=O)c3ccccc32)cc1OC` (centres undefined), the growth in assay [1] was 83.8%; in [2] it was 93.9%; in assay [3], 108%; in [4] it was 89.7%; in assay [5] it was 103%; in [6], 118%. The growth in assay [7] is 116%; in assay [8], 113%; in assay [9], 102%; in [10] it was 96.3%; in assay [11], 95.2%; in assay [12] it was 106%. The growth is 100% in [13]; 99.2% in assay [14]; 92.5% in [15]; 105% in assay [16]; 102% in assay [17]; 102% in [18].
With `CCN(CC)C12CCCCC1(C)C(C#N)(C#N)C(C#N)=C(N)O2` (centres undefined), the growth in assay [1] is 92.7%; in assay [2], 125%; in [3], 93.4%; in [4], 101%; in assay [5], 100%; in assay [6], 110%. Moreover, the growth in assay [7] was 111%; in [8], 98.3%; in assay [9] it was 120%; in [10], 101%; in [11], 98.8%; in assay [12], 103%. Further, the growth is 96.8% in [13]; 109% in [14]; 105% in [15]; 100% in assay [16]; 96.3% in assay [17]; 106% in assay [18].
Regarding `Nc1cc2ccncc2c2ccccc12`, the growth is 0.467% (active) in [1]; 84.1% in [2]; 57.6% in assay [3]; 76.2% in assay [4]; 82.4% in assay [5]; 66.2% in assay [6]. For the same compound, the growth in assay [7] is 58.7%; in assay [8] it was 75.4%; in assay [9] it was 116%; in assay [10], 53.2%; in assay [11], 82.3%; in assay [12], 70.5%. In addition, the growth in [13] is 59.8%; in assay [14] it was 62.7%; in [15], 51.5%; in assay [16] it was 38.3%; in assay [17] it was 83%; in assay [18] it was 68.6%.
For the compound `CN(C)c1ccc(/C=C(\C#N)c2nc3ccccc3s2)cc1`, the growth is 87.5% in assay [1]; 111% in assay [2]; 99.5% in assay [3]; 109% in assay [4]; 90.9% in [5]; 111% in assay [6]. In addition, the growth in assay [7] is 103%; in assay [8], 119%; in assay [9], 104%; in assay [10] it was 107%; in assay [11] it was 89.4%; in assay [12] it was 72.9%. Besides, the growth in assay [13] was 89.1%; in assay [14] it was 112%; in assay [15] it was 89%; in [16], 96.8%; in [17], 106%; in assay [18], 108%.
